Source: PubChem BioAssay (Tox21)
Inconclusive results are not listed. Active and inactive are the calls of the source. The call rests on the fitted dose curve; in most records, active means well fitted cell-killing curve with a large enough effect in the repeat runs; inconclusive means weak or mixed curves, or effect the other way; inactive means flat fitted curve, though single readings scatter.

Assay: qHTS assay to identify small molecule antagonists of the estrogen receptor alpha (ER-alpha) signaling pathway using the BG1 cell line in the presence of 0.1 nM 17-beta-estradiol - cell viability counter screen (AID 1259241); further: nearly all actives have a fitted effect of over 40% in size
Conditions: VM7Luc4E2 (BG1) viability, CellTiter-Fluor protease, 22 h, 0.1 nM estradiol agonist added; series mostly up to 92.4 µM; activity change, negative = cytotoxicity: at the top concentration
Excerpt: National Center for Advancing Translational Sciences [NCATS]
NIH Chemical Genomics Center [NCGC]
U.S. Environmental Protection Agency [EPA]
National Institutes of Environmental Health Sciences [NIEHS]
National Toxicology Program [NTP]
U.S. Food and Drug Administration [FDA]
Estrogen receptor (ER), a member of the nuclear hormone receptor plays an important role in development, metabolic homeostasis and reproduction. Two subtypes of ER, ER-alpha and ER-beta, have similar expression patterns with some uniqueness in both types. Endocrine disrupting chemicals (EDCs) and their interactions with steroid hormone receptors like ER causes disruption of normal endocrine function. Therefore, it is important to understand the effect of environmental chemicals in ER signaling pathway. For identifying ER antagonists, VM7Luc4E2 cell line was used to screen against Tox21 compound libraries.
VM7Luc4E2 cell line (provided by Denison MS, University of California) endogenously express full-length ER-alpha and is stably transfected with a plasmid containing four estrogen responsive elements (ERE) upstream of a luciferase reporter gene. The current screening for identification of ER-alpha inhibitors against Tox21 compound libraries used lower concentration (0.1 nM) of 17beta-Estradiol as a stimulator. The cytotoxicity of the Tox21 compound libraries against VM7Luc4E2 cell line was tested by measuring live-cell protease activity using CellTiter-Fluor assay in the same wells.
Tox21 Assay Protocol Summary:
VM7Luc4E2 cells were cultured in phenol red free assay medium containing 10% charcoal stripped FBS for 5 days prior to the assay. The cells were dispensed at 4,000 cells/well in 4 uL of assay medium into white wall/solid-bottom 1536-well plates (Corning Life Sciences, Corning, NY) using a Multidrop Combi (ThermoFisher Scientific, Waltham, MA) dispenser. After the assay plates were incubated at 37C and 5% CO2 for 24 hr, 23 nL of compounds dissolved in DMSO, positive controls or DMSO only was transferred to the assay plates by a Pintool station (Kalypsys, San Diego, CA). The transfer of compounds was followed by the addition of 1 uL of 0.1 nM (final concentration) agonist (17beta-Estradiol)/assay medium using a Flying Reagent Dispenser (FRD, Aurora Discovery, San Diego, CA). The plates were incubated at 37C and 5% CO2 for 22 hr. For cytotoxicity assay, 1 uL of CellTiter-Fluor reagent (Promega Corporation, Madison, WI) was added to each well using the FRD and after 30 min incubation at 37C and 5% CO2, The fluorescence intensity was measured using ViewLux plate reader (PerkinElmer, Shelton, CT).
On the % scale 0 is the no-effect control and ±100 the full control effect.

| SMILES | activity change, negative = cytotoxicity | outcome |
| --- | --- | --- |
| Nc1cc(=O)[nH]c(N)n1 | 0.922% [at 42.5 µM] (inactive) | – |
| Oc1ccc(C2CNCCc3c2cc(O)c(O)c3Cl)cc1 (stereo not given) | 3.43% [at 42.5 µM] (inactive) | – |
| CN1CCCC1 | -0.108% (inactive) | – |
| OCCOc1ccc(OCCO)cc1 | 1.3% (inactive) | – |
| Cc1ccc(Cl)cc1Cl | -1.01% (inactive) | – |
| CCCc1cc(C(N)=S)ccn1 | 3.29% [at 42.5 µM] (inactive) | – |
| CC(=O)CC(C)(C)C1CCCCC1 | 13% (inactive) | – |
| CCOC(C)(C)C | -1.86% (inactive) | – |
| CCC(C)C1CCCCC1=O (stereo not given) | 1.95% (inactive) | – |
| Brc1c(NC2=NCCN2)ccc2nccnc12 | -5.92% [at 42.5 µM] (inactive) | – |
| C[C@](N)(Cc1ccc(O)cc1)C(=O)O | 0.275% [at 8.39 µM] (inactive) | – |
| CCN1CCC[C@H]1CNC(=O)c1c(O)c(Cl)cc(Cl)c1OC | -6.49% [at 42.5 µM] (inactive) | – |
| CCSC(=O)N(CC(C)C)CC(C)C | 4.93% (inactive) | – |
| O=C(CCCN1CCC(O)(c2cccc(C(F)(F)F)c2)CC1)c1ccc(F)cc1 | 0.111% [at 42.5 µM] (inactive) | – |
| CCCCOCCOCCOCCCC | -0.306% (inactive) | – |
| CC(=O)Nc1c(I)cc(I)c(C(=O)O)c1I | 8.77% [at 42.5 µM] (inactive) | – |
| NS(=O)(=O)c1ccccc1Cl | -3.05% (inactive) | – |
| NC(=O)c1ccc(N)cc1 | 0.768% (inactive) | – |
| C[N+](C)(C)CCCCCC[N+](C)(C)C | – | inactive |
| COC(=O)c1c(Cl)c(Cl)c(C(=O)OC)c(Cl)c1Cl | – | inactive |

| SMILES | activity change, negative = cytotoxicity | outcome |
| --- | --- | --- |
| C=C(C)CS(=O)(=O)O | 6.29% (inactive) | – |
| CC1(C)CO[C@@H](CC(=O)O)CN1 | 2.06% [at 42.5 µM] (inactive) | – |
| COC(=O)NN | -10.8% (inactive) | – |
| Cc1ccc(C#N)cc1 | -17.9% (inactive) | – |
| C[C@H](NC(CCc1ccccc1)C(=O)O)C(=O)N1CCC[C@H]1C(=O)O (stereo not given in full) | -4.03% [at 42.5 µM] (inactive) | – |
| CCCCCCCCCCCC | -9.63% (inactive) | – |
| O=c1n(CCO)c(=O)n(CCO)c(=O)n1CCO | – | inactive |
| CCOC(=O)CCC(C)=O | 1.4% (inactive) | – |
| CC(C)OC(=O)c1ccccc1 | -1.59% (inactive) | – |
| Cc1c(NC(C)C)c(=O)n(-c2ccccc2)n1C | 1.74% [at 42.5 µM] (inactive) | – |
| FC1(F)C(F)(F)C(F)(F)C2(F)C(F)(F)C(F)(F)C(F)(F)C(F)(F)C2(F)C1(F)F (stereo not given) | 1.67% [at 42.5 µM] (inactive) | – |
| O=C(O)CCCc1ccccc1 | 2.6% [at 42.5 µM] (inactive) | – |
| CC(C)(C)NCCNC(C)(C)C | -0.425% (inactive) | – |
| NS(=O)(=O)c1cc(C(=O)NN2C[C@H]3[C@H]4CCC(C4)[C@H]3C2)ccc1Cl | 0.884% [at 42.5 µM] (inactive) | – |
| CC(=O)OCC(=O)[C@@]1(O)CCC2C3CCC4=CC(=O)CC[C@]4(C)C3[C@@H](O)C[C@@]21C (stereo not given in full) | 1.95% [at 42.5 µM] (inactive) | – |
| CC(=O)OCC(CCn1cnc2cnc(N)nc21)COC(C)=O | 0.212% [at 42.5 µM] (inactive) | – |
| O=[N+]([O-])c1ccc(F)cc1F | 12.4% (inactive) | – |
| CCC(C)S (stereo not given) | 5.76% [at 3.27 µM] (inactive) | – |
| CCCCCSCCCCC | 5.01% (inactive) | – |
| C[C@H]1C[C@@H](O)CC(C)(C)C1 | -3.66% (inactive) | – |
